Measurements taken from PubChem BioAssay.
Activity calls are given as the source filed them. Unless noted, the rule behind the calls is not given here.

Experiments:
[1] = compounds binding Alexa647 anti-His antibody – biochemical, small-molecule microarray, 635 nm fluorescence, artefact control for SMM control protein annotation, primary screen (AID 1128); conditions: higher = more signal;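 note: score merges feature fluorescence with signal-to-noise for each printed compound spot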
[2] = system: Human papillomavirus type 1a E7 protein (residues 1-88); assay: HPV1a E7 small-molecule binders, primary screen, biochemical, small-molecule microarray, residues 1-88, 635 nm (AID 1129); conditions: small-molecule microarray binding, fluorescence 635 nm; higher = more signal
[3] = target: Focal adhesion kinase 1 (Homo sapiens) (UniProt Q05397); assay: PTK2 protein binding on printed compound slides – biochemical, small-molecule microarray, 635/667 nm fluorescence, BSA, DTT, primary screen (AID 1130); conditions: 635 nm fluorescence, higher = more signal;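 note: composite of spot emission at 667 nm and signal to noise over triplicate slides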
Chain of Focal adhesion kinase 1 (Homo sapiens) (Q05397 whole entry, looked up): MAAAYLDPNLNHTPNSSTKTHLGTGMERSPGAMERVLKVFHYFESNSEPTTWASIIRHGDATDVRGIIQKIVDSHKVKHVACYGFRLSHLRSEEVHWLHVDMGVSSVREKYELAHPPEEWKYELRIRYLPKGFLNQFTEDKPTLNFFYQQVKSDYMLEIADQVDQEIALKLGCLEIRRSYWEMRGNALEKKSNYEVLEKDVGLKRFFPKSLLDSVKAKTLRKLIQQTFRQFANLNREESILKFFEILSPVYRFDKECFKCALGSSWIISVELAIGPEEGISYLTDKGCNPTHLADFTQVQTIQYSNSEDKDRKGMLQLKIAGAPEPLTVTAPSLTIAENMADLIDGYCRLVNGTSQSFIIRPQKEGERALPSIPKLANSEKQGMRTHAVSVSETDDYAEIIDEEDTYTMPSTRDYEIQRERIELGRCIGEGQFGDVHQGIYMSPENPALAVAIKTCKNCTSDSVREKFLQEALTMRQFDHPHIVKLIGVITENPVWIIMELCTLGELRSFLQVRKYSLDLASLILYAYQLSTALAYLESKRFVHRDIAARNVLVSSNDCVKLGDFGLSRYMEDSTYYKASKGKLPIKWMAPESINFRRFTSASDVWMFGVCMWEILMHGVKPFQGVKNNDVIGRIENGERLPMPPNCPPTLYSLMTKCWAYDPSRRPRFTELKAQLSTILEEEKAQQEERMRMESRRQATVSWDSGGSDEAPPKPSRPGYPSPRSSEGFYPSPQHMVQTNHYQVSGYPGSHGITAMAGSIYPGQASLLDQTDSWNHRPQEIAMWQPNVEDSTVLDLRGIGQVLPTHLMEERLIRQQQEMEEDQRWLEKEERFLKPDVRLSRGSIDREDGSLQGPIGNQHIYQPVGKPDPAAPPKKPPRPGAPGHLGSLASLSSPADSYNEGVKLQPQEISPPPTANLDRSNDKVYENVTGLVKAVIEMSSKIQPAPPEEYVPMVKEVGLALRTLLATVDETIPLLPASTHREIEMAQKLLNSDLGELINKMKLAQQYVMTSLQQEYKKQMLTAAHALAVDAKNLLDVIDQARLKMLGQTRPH

[4] = system: Fibrinogen (Alexa647-labelled); assay: Alexa647-fibrinogen binding to printed small molecules – biochemical, small-molecule microarray, 635/667 nm fluorescence, artefact control for SMM control-protein annotation, profiling panel (AID 1131); conditions: fibrinogen-A647 binding fluorescence, higher = more signal;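 note: z-score merges 667 nm fluorescence with per-spot signal-to-noise over triplicate slides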
[5] = target: Follistatin (Homo sapiens) (UniProt P19883); assay: FST protein binding to printed compounds – biochemical, small-molecule microarray, 635/667 nm fluorescence, primary screen (AID 1132); conditions: 635 nm fluorescence, higher = more signal
Chain of Follistatin (Homo sapiens) (P19883 whole entry, looked up): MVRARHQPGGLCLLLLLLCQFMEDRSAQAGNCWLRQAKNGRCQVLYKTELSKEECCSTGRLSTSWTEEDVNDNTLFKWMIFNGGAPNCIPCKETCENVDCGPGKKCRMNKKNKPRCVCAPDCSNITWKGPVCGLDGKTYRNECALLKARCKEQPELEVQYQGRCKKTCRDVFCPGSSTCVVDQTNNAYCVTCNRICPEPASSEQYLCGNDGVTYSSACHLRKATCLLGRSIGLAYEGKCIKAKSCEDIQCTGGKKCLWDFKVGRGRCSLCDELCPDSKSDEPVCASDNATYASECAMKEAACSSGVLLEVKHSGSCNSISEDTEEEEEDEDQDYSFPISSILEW

[6] = target: Fibroblast growth factor 2 (Homo sapiens) (UniProt P09038); assay: basic fibroblast growth factor binding to printed compounds – biochemical, small-molecule microarray, 635/667 nm fluorescence, primary screen (AID 1133); conditions: FGF2, fluorescence 635/667, higher = more signal
Chain of Fibroblast growth factor 2 (Homo sapiens) (P09038 whole entry, looked up): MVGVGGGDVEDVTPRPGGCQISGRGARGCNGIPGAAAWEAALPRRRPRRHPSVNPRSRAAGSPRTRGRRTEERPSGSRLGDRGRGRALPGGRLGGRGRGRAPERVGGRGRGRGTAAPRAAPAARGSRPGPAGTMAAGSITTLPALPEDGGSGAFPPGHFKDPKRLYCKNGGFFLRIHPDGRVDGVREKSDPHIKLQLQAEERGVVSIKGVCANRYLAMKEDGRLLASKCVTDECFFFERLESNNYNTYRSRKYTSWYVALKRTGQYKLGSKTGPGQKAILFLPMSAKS

[7] = JC-1 mitochondrial potential readout, lung cancer cells – cell-based, A549, JC-1 fluorescence, basal, 24 h, 100 nL, profiling panel (AID 1138); conditions: higher = more signal;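 note: A549 lung adenocarcinoma cells under basal conditions with no added stimulus; test concentration not given here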
Lefty1 = Lefty1 protein binding to printed compounds – biochemical, small-molecule microarray, 635/667 nm fluorescence, primary screen (AID 1139); conditions: fluorescence 635/667, higher = more signal
[8] = system: wheat germ agglutinin (Triticum aestivum), Alexa647-labelled; assay: Alexa647-WGA lectin binding to printed small molecules – biochemical, small-molecule microarray, 635/667 nm fluorescence, artefact control for SMM control-protein annotation, profiling panel (AID 1140); conditions: WGA-A647 binding, 635 nm fluorescence, higher = more signal;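 note: score merges 667 nm feature emission with signal to noise over triplicate slides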
[9] = target: Luciferin 4-monooxygenase (Photinus pyralis) (UniProt P08659); assay: inhibition of purified Photinus pyralis luciferase – biochemical, luminescence, purified enzyme, 2006 set, primary screen (AID 1141); conditions: purified firefly luciferase, SteadyGlo luminescence, 30 min; higher = more signal, called active from +8 up or from −8 down;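 note: cell-free assay with purified firefly luciferase at 100 ng per well in PBS; test concentration not given here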
Chain of Luciferin 4-monooxygenase (Photinus pyralis) (P08659 whole entry, looked up): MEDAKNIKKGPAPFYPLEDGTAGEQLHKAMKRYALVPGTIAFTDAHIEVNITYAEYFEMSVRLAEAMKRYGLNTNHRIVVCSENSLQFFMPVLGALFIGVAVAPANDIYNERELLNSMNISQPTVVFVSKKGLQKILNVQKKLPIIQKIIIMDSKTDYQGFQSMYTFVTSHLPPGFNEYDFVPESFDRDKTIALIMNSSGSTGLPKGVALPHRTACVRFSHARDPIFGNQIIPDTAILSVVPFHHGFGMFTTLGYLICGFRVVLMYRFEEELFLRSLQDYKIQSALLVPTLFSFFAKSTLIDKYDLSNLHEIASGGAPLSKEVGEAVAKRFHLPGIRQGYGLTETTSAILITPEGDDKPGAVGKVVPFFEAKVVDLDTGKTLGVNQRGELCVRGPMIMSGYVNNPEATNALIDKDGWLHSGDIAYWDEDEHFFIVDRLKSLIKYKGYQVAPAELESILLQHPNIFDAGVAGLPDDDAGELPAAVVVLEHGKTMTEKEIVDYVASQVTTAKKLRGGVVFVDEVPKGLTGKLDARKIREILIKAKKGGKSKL

[10] = system: Wnt5a (protein binding on small-molecule microarray); assay: small molecules binding Wnt5a protein – biophysical, small-molecule microarray, 635/667 nm fluorescence, primary screen (AID 1142); conditions: 635 nm fluorescence, higher = more signal;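 note: fluorescence read at 667 nm with signal to noise per printed feature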
[11] = ATP-based viability of Huh7 replicon cells – cell-based, CellTiter-Glo luminescence, basal, 48 h, cytotoxicity control for HCV replication inhibitor project, primary screen (AID 1143); conditions: higher = more signal, called active from +8 up or from −8 down;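 note: Huh7 hepatoma cells carrying a hepatitis C replication reporter with no stimulus; test concentration not given here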
[12] = Pseudomonas biofilm growth suppression – PAO1 strain, BacTiter-Glo luminescence, LB-PBS, primary screen (AID 1144); conditions: P. aeruginosa PAO1 biofilm, 12 h, higher = more signal
[13] = basal CRE-LacZ reporter activity in PC12 – cell-based, unstimulated, primary screen (AID 1145); conditions: no forskolin, luminescence, 4.5 h, higher = more signal, called active from +8 up or from −8 down
[14] = forskolin-driven CRE-LacZ activity in PC12 – cell-based, CRE-LacZ reporter, forskolin-stimulated, primary screen (AID 1146); conditions: luminescence, 4.5 h, higher = more signal, called active from +8 up or from −8 down;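 note: PC12 cells with 6xCRE LacZ reporter stimulated by forskolin 10 µM; beta-galactosidase reporter signal reflecting CREB driven transcription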
[15] = target: Streptavidin (Streptomyces avidinii) (UniProt P22629); assay: compounds binding control protein streptavidin – biophysical, small-molecule microarray, 635/667 nm fluorescence, artefact control for SMM compound annotation, primary screen (AID 1147); conditions: higher = more signal;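 note: signal reflects streptavidin binding to arrayed compounds as a control protein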
Chain of Streptavidin (Streptomyces avidinii) (P22629 whole entry, looked up): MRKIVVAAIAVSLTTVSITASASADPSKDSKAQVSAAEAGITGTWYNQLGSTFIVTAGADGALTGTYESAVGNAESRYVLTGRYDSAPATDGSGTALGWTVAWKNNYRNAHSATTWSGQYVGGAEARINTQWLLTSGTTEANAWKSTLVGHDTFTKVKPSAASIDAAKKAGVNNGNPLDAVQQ

[16] = probe aInhba binding on compound microarray – biochemical, small-molecule microarray, 635/667 nm fluorescence, primary screen (AID 1148); conditions: higher = more signal;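 note: score merges 667nm spot fluorescence with signal-to-noise for antibody binding to printed compounds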
Torsin-1A (Homo sapiens) [17] = target: Torsin-1A (Homo sapiens) (UniProt O14656); assay: TOR1A wild-type binding on microarray – cell lysate, small-molecule microarray, lysate, 635/667 nm, primary screen (AID 1149); conditions: COS7 hTOR1A-WT lysate, 635 nm fluorescence, higher = more signal
Chain of Torsin-1A (Homo sapiens) (O14656 whole entry, looked up): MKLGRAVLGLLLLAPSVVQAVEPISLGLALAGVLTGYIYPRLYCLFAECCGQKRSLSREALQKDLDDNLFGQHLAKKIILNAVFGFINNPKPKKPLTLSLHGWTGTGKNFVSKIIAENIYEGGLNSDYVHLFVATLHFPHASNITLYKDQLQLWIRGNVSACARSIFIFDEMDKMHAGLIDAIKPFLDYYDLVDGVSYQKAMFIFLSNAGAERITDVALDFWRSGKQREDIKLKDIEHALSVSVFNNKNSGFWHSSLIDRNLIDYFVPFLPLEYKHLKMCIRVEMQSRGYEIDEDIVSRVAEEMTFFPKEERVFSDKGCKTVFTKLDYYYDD

Torsin-1A (Homo sapiens) [18] = target: Torsin-1A (Homo sapiens) (UniProt O14656); assay: torsin A mutant lysate binding on microarrays – cell lysate, small-molecule microarray, COS7 lysate, 635/667 nm fluorescence, primary screen (AID 1150); conditions: COS7 hTOR1A mutant lysate, 635 nm fluorescence, higher = more signal;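 note: score pools 667 nm emission and signal to noise measuring lysate protein binding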
[19] = system: Sonic hedgehog protein (Shh); assay: Sonic hedgehog microarray binding compounds – biochemical, small-molecule microarray, 635/667 nm fluorescence, primary screen (AID 1151); conditions: 635 nm fluorescence, higher = more signal;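 note: Shh protein binding to compounds spotted on small-molecule microarray slides; score combines spot fluorescence intensity with signal-to-noise across triplicate slides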

COCCCNC(=O)[C@]1(Cc2ccccc2CN=[N+]=[N-])N=C(c2ccc(OCCCO)cc2)O[C@@H]1c1ccccc1CN=[N+]=[N-]
composite z-score [1]: 2.28
composite z-score [2]: 1.2
composite z-score [3]: 0.11
composite z-score [4]: 0.954
composite z-score [5]: 0.701
composite z-score [6]: 0.244
z-score [7]: 1.28
composite z-score (Lefty1): -0.449
composite z-score [8]: 1.02
z-score [9]: -0.107 (inactive)
composite z-score [10]: 0.471
z-score [11]: -4.04 (inactive)
z-score [12]: 1.06 (inactive)
z-score [13]: 0.969 (inactive)
z-score [14]: -1.02 (inactive)
composite z-score [15]: 1.23
composite z-score [16]: 0.648
composite z-score (Torsin-1A (Homo sapiens) [17]): 0.883
composite z-score (Torsin-1A (Homo sapiens) [18]): 0.721
composite z-score [19]: -0.256

COc1ccc([Si](C)(C)[C@H]2[C@H](CC(=O)N3CCC[C@H]3CO)O[C@@]3(C(=O)N(Cc4ccc(N5C(=O)c6cccc7cccc5c67)cc4)c4ccccc43)[C@@H]2C)cc1
composite z-score [1]: 1.7
composite z-score [2]: 1.17
composite z-score [3]: 1.18
composite z-score [4]: 0.864
composite z-score [5]: 1.07
composite z-score [6]: 1.21
z-score [7]: 0.285
composite z-score (Lefty1): 1.48
composite z-score [8]: 0.682
z-score [9]: 0.0355 (inactive)
composite z-score [10]: 0.213
z-score [11]: -3.73 (inactive)
z-score [12]: 0.0403 (inactive)
z-score [13]: 0.543 (inactive)
z-score [14]: -0.594 (inactive)
composite z-score [15]: 0.197
composite z-score [16]: 0.134
composite z-score (Torsin-1A (Homo sapiens) [17]): 0.81
composite z-score (Torsin-1A (Homo sapiens) [18]): 0.397
composite z-score [19]: 2.05

COCCCNC(=O)[C@@H]1c2ccccc2C(=O)N(Cc2cc(F)cc(C(F)(F)F)c2)[C@H]1c1ccc(CO)cc1
composite z-score [1]: -0.669
composite z-score [2]: -1.06
composite z-score [3]: -0.751
composite z-score [4]: -1.81
composite z-score [5]: -0.252
composite z-score [6]: -0.94
z-score [7]: 0.261
composite z-score (Lefty1): -0.584
composite z-score [8]: 0.373
z-score [9]: -0.646 (inactive)
composite z-score [10]: -0.575
z-score [11]: -0.016 (inactive)
z-score [12]: -0.043 (inactive)
z-score [13]: 0.944 (inactive)
z-score [14]: -0.224 (inactive)
composite z-score [15]: -0.716
composite z-score [16]: -0.264
composite z-score (Torsin-1A (Homo sapiens) [17]): -2.22
composite z-score (Torsin-1A (Homo sapiens) [18]): -0.0932
composite z-score [19]: -0.508

COC(=O)[C@@]1(Cc2ccc(OC)cc2)[C@H]2c3cc(C(=O)N(C)C)n(Cc4cc(F)c(F)c(F)c4)c3C[C@H]2CN1C(=O)c1ccccc1
composite z-score [1]: 1
composite z-score [2]: 1.21
composite z-score [3]: 1.86
composite z-score [4]: 1.01
composite z-score [5]: 0.761
composite z-score [6]: -0.965
z-score [7]: -0.787
composite z-score (Lefty1): 0.0601
composite z-score [8]: 0.952
z-score [9]: 1.07 (inactive)
composite z-score [10]: 0.397
z-score [11]: -4.47 (inactive)
z-score [12]: -0.00792 (inactive)
z-score [13]: 1.34 (inactive)
z-score [14]: 1.12 (inactive)
composite z-score [15]: 1.63
composite z-score [16]: 0.528
composite z-score (Torsin-1A (Homo sapiens) [17]): -0.312
composite z-score (Torsin-1A (Homo sapiens) [18]): 0.712
composite z-score [19]: -0.692

O=C1CSC(c2cccc([N+](=O)[O-])c2)N1c1ccccc1 (stereo not given)
composite z-score [1]: 0.317
composite z-score [2]: 0.494
composite z-score [3]: -0.0119
composite z-score [4]: 0.667
composite z-score [5]: 0.244
composite z-score [6]: 0.481
z-score [7]: 0.774
composite z-score (Lefty1): 0.257
composite z-score [8]: -0.0002
z-score [9]: 0.174 (inactive)
composite z-score [10]: 0.0388
z-score [11]: -0.735 (inactive)
z-score [12]: -0.249 (inactive)
z-score [13]: -0.321 (inactive)
z-score [14]: -0.567 (inactive)
composite z-score [15]: -0.545
composite z-score [16]: -0.147
composite z-score (Torsin-1A (Homo sapiens) [17]): 0.838
composite z-score (Torsin-1A (Homo sapiens) [18]): 0.153
composite z-score [19]: 0.221

NC(=O)NCC#Cc1ccc2c(c1)[C@]1(C(=O)N2)[C@H](c2ccc(O)cc2)N2[C@H](c3ccccc3)[C@H](c3ccccc3)OC(=O)[C@H]2[C@@H]1C(N)=O
composite z-score [1]: 0.184
composite z-score [2]: -1.21
composite z-score [3]: -0.549
composite z-score [4]: -0.934
composite z-score [5]: -0.0645
composite z-score [6]: -0.219
z-score [7]: -0.65
composite z-score (Lefty1): -0.295
composite z-score [8]: -0.784
z-score [9]: -0.22 (inactive)
composite z-score [10]: -0.0353
z-score [11]: -0.281 (inactive)
z-score [12]: -0.125 (inactive)
z-score [13]: -0.0515 (inactive)
z-score [14]: 0.143 (inactive)
composite z-score [15]: -0.928
composite z-score [16]: -0.105
composite z-score (Torsin-1A (Homo sapiens) [17]): -1.49
composite z-score (Torsin-1A (Homo sapiens) [18]): -1.74
composite z-score [19]: 0.0139
